High-throughput results deposited in PubChem BioAssay by National Center for Advancing Translational Sciences (NCATS).
AmpC detergent = inhibitors of E. coli AmpC beta-lactamase with detergent. P00811. AmpC hydrolysis of nitrocefin, absorbance 480 nm, 0.01% Triton. Potency, µM (titrated, usually from 114 µM), hits mostly inhibitors. actives 0.041% (n = 370,000). AID 485294; further: nearly all actives have a fitted effect of over 25% in size
Target sequence (P00811 whole entry, looked up): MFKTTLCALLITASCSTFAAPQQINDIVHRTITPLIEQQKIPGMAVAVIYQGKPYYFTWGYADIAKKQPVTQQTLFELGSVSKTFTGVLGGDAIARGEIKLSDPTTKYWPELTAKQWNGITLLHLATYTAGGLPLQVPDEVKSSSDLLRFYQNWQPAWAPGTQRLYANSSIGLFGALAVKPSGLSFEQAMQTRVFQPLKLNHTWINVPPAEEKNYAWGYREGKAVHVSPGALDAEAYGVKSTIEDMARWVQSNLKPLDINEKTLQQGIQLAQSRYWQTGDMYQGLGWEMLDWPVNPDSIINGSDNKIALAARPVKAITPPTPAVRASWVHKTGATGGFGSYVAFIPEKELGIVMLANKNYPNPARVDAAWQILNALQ
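20 mM phosphate pH 7.0 + 0.01% (detergent screen) or 0.0001% Triton X-100; 5.3 nM AmpC reagent; cpd preinc 15 min RT; nitrocefin (800 uM stock) to start; A480 q20 s × 4 min; Activity was normalised to no-enzyme and no-compound control wells.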
AmpC inh no detg = AmpC beta-lactamase inhibition without detergent; AmpC nitrocefin hydrolysis, absorbance 480 nm, 0.0001% Triton; Potency, µM (titrated, usually from 57.1 µM), usual class: inhibitors; actives 0.52% (n = 330,000); further: nearly all actives have a fitted effect of over 20% in size
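AmpC (5.3 nM in the dispensed reagent) in 20 mM phosphate pH 7.0 with 0.01% (detergent screen) or 0.0001% Triton X-100 was preincubated with compounds for 15 min at room temperature. Nitrocefin was then added from an 800 uM solution, and hydrolysis was followed at 480 nm.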
SARS PLP yeast = inhibitors of SARS-CoV papain-like protease in yeast | S. cerevisiae expressing SARS-CoV PLpro, growth rescue | Potency, µM (titrated, usually from 32.9 µM), actives largely listed as activators | actives 0.19% (n = 330,000) | AID 485353; calls by dose curve; further: nearly all actives have a fitted effect of over 55% in size
NS1 inh = influenza NS1 inhibition | Potency, µM (series often up to 46.1 µM) | actives 0.4% (n = 270,000); calls by dose curve; further: actives are rising curves; nearly all actives have a fitted effect of over 50% in size
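OD600 was taken as the measure of yeast growth restored by compound in an NS1-expressing S. cerevisiae strain. Cells had been washed out of glucose medium and diluted 1:100 into galactose -URA medium, pH 6.0.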
Giardia FBPA inh = blocks Giardia fructose-bisphosphate aldolase activity; A8B2U2; purified Giardia FBPA; Potency, µM (highest dose often 59.6 µM), hits mostly inhibitors; actives 0.71% (n = 290,000); further: nearly all actives have a fitted effect of over 55% in size
Target sequence (A8B2U2 whole entry, looked up): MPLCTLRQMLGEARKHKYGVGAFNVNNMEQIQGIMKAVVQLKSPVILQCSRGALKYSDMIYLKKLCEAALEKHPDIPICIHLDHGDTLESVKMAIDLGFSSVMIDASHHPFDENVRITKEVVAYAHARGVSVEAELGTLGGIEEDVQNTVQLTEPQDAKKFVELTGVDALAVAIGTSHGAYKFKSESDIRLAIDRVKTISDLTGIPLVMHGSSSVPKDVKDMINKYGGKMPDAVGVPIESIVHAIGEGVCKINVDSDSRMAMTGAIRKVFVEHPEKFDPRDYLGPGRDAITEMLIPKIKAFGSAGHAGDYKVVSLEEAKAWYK
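40 nM FBPA preincubated 10 min at RT with compound (up to 57.5 uM final), then substrate plus GAPDH/TPI/NAD/arsenate coupling and diaphorase/resazurin added. Fluorescence read after 20 min at RT, 525/598 nm.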
Hits are given with their value. The list is not random: actives were taken first. Their share in the collection is about 1.4%. Unless noted, the call rests on the fitted dose curve; in most records, active means well fitted curve in the direction sought with a large enough effect; inconclusive means small, poorly fitted or top-dose-only effect, or another doubt; inactive means no such curve, though single readings can be large; an effect the other way counts as inactive or inconclusive.

Cc1cc(C)n(C2CC(=O)N(c3cccc(Cl)c3)C2=O)n1 (stereo not given) was read as AmpC detergent inactive, AmpC inh no detg inactive, SARS PLP yeast inactive and Giardia FBPA inh inactive.
For O=C(Nc1ccccc1O)c1ccc(NS(=O)(=O)c2cccc3cccnc23)cc1 the results were AmpC detergent inactive, AmpC inh no detg 16µM, SARS PLP yeast inactive, NS1 inh inactive and Giardia FBPA inh inactive.
For O=C(CSc1nccn1Cc1ccccc1)NC1CCCC1 the results were AmpC detergent inactive, AmpC inh no detg inactive, SARS PLP yeast 13µM and NS1 inh inactive.
Cc1ccc(NC(=O)C2=CC(c3cccs3)=NS(=O)(=O)N2C)cc1 was read as AmpC detergent inactive, AmpC inh no detg inactive, SARS PLP yeast inactive, NS1 inh inactive and Giardia FBPA inh inactive.
Screening CCCOC(=O)c1ccc(NC(=O)c2c(Cl)ccc(Cl)c2OC)cc1 returned AmpC detergent inactive, AmpC inh no detg 28µM, SARS PLP yeast inactive, NS1 inh inactive and Giardia FBPA inh inactive.
CC(C)c1ccc(S(=O)(=O)/N=C2\C=C(NS(=O)(=O)c3ccccc3)C(=O)c3ccccc32)cc1 was read as AmpC detergent inactive, AmpC inh no detg inactive, SARS PLP yeast inactive, NS1 inh inactive and Giardia FBPA inh inconclusive.
O=S(=O)(Nc1cccc2cccnc12)c1ccccc1 was read as AmpC detergent inactive, AmpC inh no detg inactive, SARS PLP yeast inactive, NS1 inh inactive and Giardia FBPA inh 17.7µM.
For COc1ccc(C)cc1NCc1cc(=O)oc2cc(-c3ccccc3)c(O)cc12 the results were AmpC detergent inactive, AmpC inh no detg 3.55µM, SARS PLP yeast inactive, NS1 inh inactive and Giardia FBPA inh inactive.
C=CCOc1ccc(CN(C)CC(=O)N(CC(C)C)c2c(N)n(CC(C)C)c(=O)[nH]c2=O)cc1 was read as AmpC detergent inactive, AmpC inh no detg 6.3µM, SARS PLP yeast inactive, NS1 inh inactive and Giardia FBPA inh inactive.
C/C(=N\O)C(C)(C)Nc1cccc(F)c1 was read as AmpC detergent inactive, AmpC inh no detg inactive, SARS PLP yeast inactive, NS1 inh inactive and Giardia FBPA inh inactive.
For CC(C)=CCc1c(O)cc2oc3c(CC=C(C)C)c(O)c(O)c(CC=C(C)C)c3c(=O)c2c1O the results were AmpC detergent inactive, AmpC inh no detg 14.1µM, SARS PLP yeast inactive, NS1 inh inactive and Giardia FBPA inh inconclusive.
For CC(C)(C)c1cc[n+](/C(C(=S)NC2CC2)=C(/[O-])c2ccc(Cl)s2)cc1 the results were AmpC detergent inactive, AmpC inh no detg inactive, SARS PLP yeast inactive, NS1 inh inactive and Giardia FBPA inh 6.29µM.
N#CC1=C(S)N(c2ccccc2)C(c2ccc(-c3ccc(Cl)c(Cl)c3)o2)NC1=O (stereo not given) was read as AmpC detergent inactive, AmpC inh no detg 10µM, SARS PLP yeast inactive, NS1 inh inactive and Giardia FBPA inh inactive.
For O=S(=O)(c1ccc(Cl)cc1)N1CCN(Cc2cccnc2)CC1 the results were AmpC detergent inactive, AmpC inh no detg inactive, SARS PLP yeast inactive, NS1 inh inactive and Giardia FBPA inh inactive.
`N#Cc1cc(S(=O)(=O)N2CCOCC2)ccc1N1CCOCC1` gave AmpC detergent inactive, AmpC inh no detg inactive, SARS PLP yeast inactive and NS1 inh inactive.
Screening COc1cc(OC)cc(C(=O)Nc2ccc3oc(-c4cccc5c(Br)cccc45)nc3c2)c1 returned AmpC detergent inactive.
For CC(OC(=O)CSc1ccc([N+](=O)[O-])cc1)C(=O)NC1CC1 (stereo not given) the results were AmpC detergent inactive, AmpC inh no detg inactive and SARS PLP yeast inactive.
For O=C(NCCn1cc(SCc2ccc(C(F)(F)F)cc2)c2ccccc21)c1cccs1 the results were AmpC detergent inactive.
COc1ccc(C2=CN(Cc3ccccc3)CCC2=O)cc1 was read as AmpC inh no detg inactive and SARS PLP yeast inactive.
`CC(=O)OCC(=O)[C@@]1(O)CC[C@H]2[C@@H]3CCC4=CC(=O)CC[C@]4(C)[C@@H]3C(=O)C[C@@]21C` gave Giardia FBPA inh inactive.
Screening CC(C)=CCc1c(O)c(CC=C(C)C)c2c(c1O)C(=O)CC(c1ccc(O)cc1)O2 (stereo not given) returned AmpC detergent inactive, AmpC inh no detg 14µM, SARS PLP yeast inactive, NS1 inh inactive and Giardia FBPA inh inactive.
For CCCC1=C/C(=C/c2ccc(-c3ccccc3OC)o2)C(=O)O1 the results were AmpC detergent inconclusive, AmpC inh no detg 31.6µM, SARS PLP yeast inactive, NS1 inh inactive and Giardia FBPA inh inactive.
For Cc1nn(C(C)C(=O)NCc2ccco2)c(C)c1[N+](=O)[O-] (stereo not given) the results were AmpC detergent inactive, AmpC inh no detg inactive, SARS PLP yeast inactive, NS1 inh inactive and Giardia FBPA inh inactive.
O=C(NCc1ccco1)c1cc(=O)c2ccccc2o1 was read as AmpC detergent inactive, AmpC inh no detg inactive, SARS PLP yeast inactive and Giardia FBPA inh inactive.
Screening Cc1cc(NC(=O)C(C)SCC(=O)Nc2cc(C(F)(F)F)ccc2N2CCCCC2)no1 (stereo not given) returned AmpC detergent inactive, AmpC inh no detg 32µM and SARS PLP yeast inactive.
Screening O=C1c2cc(Br)ccc2N(Cc2ccc(Br)cc2)S(=O)(=O)C1c1cc(Cl)c(Cl)cc1[N+](=O)[O-] (stereo not given) returned AmpC inh no detg 2µM and SARS PLP yeast inactive.
`c1cc2c(cc1C1CCCN1)OCCCO2` (stereo not given) gave AmpC detergent inactive, AmpC inh no detg 0.224µM, SARS PLP yeast inactive, NS1 inh inactive and Giardia FBPA inh inactive.
O=C(Nc1ccc(-c2nc3ccccc3[nH]2)cc1)c1ccco1 was read as AmpC detergent inactive, AmpC inh no detg inactive, SARS PLP yeast inactive, NS1 inh inactive and Giardia FBPA inh inactive.
For O=C(Nc1ccccc1C(=O)NCc1ccco1)Nc1cccc2ccccc12 the results were AmpC detergent inactive, AmpC inh no detg 20µM, SARS PLP yeast inactive and Giardia FBPA inh inactive.
`O=C(O)CSc1cc(NS(=O)(=O)c2ccc(Br)cc2)c2ccccc2c1O` gave AmpC detergent inactive, AmpC inh no detg inactive, SARS PLP yeast inactive, NS1 inh inactive and Giardia FBPA inh 7.1µM.
For CC(C)CC1C2C(=O)N(c3ccccc3)C(=O)C2ON1c1ccccc1 (stereo not given) the results were AmpC detergent inactive, AmpC inh no detg inactive, SARS PLP yeast inactive, NS1 inh inactive and Giardia FBPA inh inactive.
O=C(Cc1ncc(C(F)(F)F)cc1Cl)NC1CC1 was read as AmpC detergent inconclusive, AmpC inh no detg inactive, SARS PLP yeast inactive and Giardia FBPA inh inactive.
Screening Cc1cccc(NC(=S)N=Nc2c(O)[nH]c3ccccc23)c1 returned AmpC detergent inconclusive, AmpC inh no detg 32µM, SARS PLP yeast inactive, NS1 inh inactive and Giardia FBPA inh inactive.
`O=C(c1ccco1)N1CCN(c2ncnc3c2[nH]c2ccc(Cl)cc23)CC1` gave AmpC detergent inactive, AmpC inh no detg inactive, SARS PLP yeast inconclusive, NS1 inh 2.2µM and Giardia FBPA inh inactive.
